In experiment [1] the target is Aldehyde dehydrogenase, mitochondrial (Homo sapiens) (UniProt P05091). Briefly: qHTS for Inhibitors of the Aldehyde Dehydrogenase Family (ALDH2) Primary screen (AID 2061308). Further: nearly all actives have a fitted effect of over 55% in size. The settings on record: ALDH2 enzyme inhibition qHTS, 1536-well; series mostly up to 56 µM.
The target of experiment [2] is Retinaldehyde dehydrogenase 3 (Homo sapiens) (UniProt P47895). The experiment is described as follows: qHTS for Inhibitors of the Aldehyde Dehydrogenase Family (ALDH1A3) Primary screen (AID 2061315). The settings on record: ALDH inhibition qHTS; series mostly up to 56 µM.

Results filed as inconclusive are left out. Where a call stands in place of a potency, no number is given. Calls of active or inactive are those of the source. The call rests on the fitted dose curve; in most records, active means well fitted curve in the direction sought with a large enough effect; inconclusive means small, poorly fitted or top-dose-only effect, or another doubt; inactive means no such curve, though single readings can be large; an effect the other way counts as inactive or inconclusive.

Take `CC(=O)Nc1sc2c(c1-c1ccc3nonc3c1)CCNC2`: the Potency result in experiment [1] and in experiment [2] was “inactive” in each case.

Regarding `O=C(Cc1ccc(Cl)c(Cl)c1)Nc1ccc(S(=O)(=O)Nc2ccccc2)cc1`, the Potency entry in experiment [1] and in experiment [2] was “inactive” throughout.

In the case of `COc1ccc2c(c1)N1C(=O)C[C@@]34C=CC[N@+]5([O-])CC[C@H]2[C@H](CC3)[C@@]145`, the Potency result in experiment [1] and in experiment [2] was “inactive” each time.

With `Cc1cc(C)nc(NC(=S)N2CCN(c3nccc4occc34)CC2)c1`, the Potency entry in experiment [1] and in experiment [2] was “inactive” each time.

Consider `COc1cc(O)c(C(CC(=O)N2CCCC(COc3ccc(F)cc3)C2)c2ccc3c(c2)OCO3)c(OC)c1` (stereo not given), for which the Potency entry in experiment [1] and in experiment [2] was “inactive” each time.

`Cc1cc2[nH]c3c(=O)n(Cc4ccccc4F)ncc3c2s1`: the Potency entry in experiment [1] and in experiment [2] was “inactive” in each case.

With `O=C(O)c1ccc2c(c1)C(=O)N([C@H](Cc1ccc(C(F)(F)F)cc1)C(=O)O)C2=O`, the Potency result in experiment [1] and in experiment [2] was “inactive” each time.

Take `C=C1C[C@]23C[C@H]1CC[C@H]2C1=C[C@H]2OC(=O)[C@@](C)([C@H]1[C@@H]3C(=O)O)[C@H]2O`: the Potency result in experiment [1] and in experiment [2] was “inactive” each time.

`C=C1CCC2C(C)(C(=O)OC)CCCC2(C)C1CCC1=CCOC1=O` (stereo not given): the Potency entry in experiment [1] and in experiment [2] was “inactive” throughout.

With `O=C(OCC#CCSc1nnc(-c2cccc3ccccc23)o1)c1cccc2[nH]ccc12`, the Potency result in experiment [1] and in experiment [2] was “inactive” throughout.

In the case of `Cc1nc(NCCO)c2nc(-c3ccccc3)n(CC3CCN(C)CC3)c2n1`, the Potency entry in experiment [1] and in experiment [2] was “inactive” in each case.

Regarding `CC(C)N1CCc2c(-c3nc4ccccc4s3)csc2C1`, the Potency entry in experiment [1] and in experiment [2] was “inactive” each time.

On to `Cc1ccc(S(=O)(=O)Nc2ccc(C)cc2C(=O)Nc2nc(-c3ccccc3)cs2)cc1`, for which the Potency result in experiment [1] and in experiment [2] was “inactive” in each case.

Turning to `CC(C)(C)OC(=O)CC(=O)NNC(=O)c1cc2ccccc2[nH]1`, the Potency entry in experiment [1] and in experiment [2] was “inactive” throughout.

In the case of `COc1ccc(C2Nc3ccccc3C(=O)N2Cc2ccccc2)cc1COc1c(C)cccc1C` (stereo not given), the Potency entry in experiment [1] and in experiment [2] was “inactive” throughout.

For `O=C(Nc1ccc(F)c(C(F)(F)F)c1)Nc1cccc(-c2ccncc2)n1`, the Potency result in experiment [1] and in experiment [2] was “inactive” each time.

For the compound `Cc1ccc(OCCn2c(CCNC(=O)c3cccc(F)c3)nc3ccccc32)cc1`, the Potency result in experiment [1] and in experiment [2] was “inactive” throughout.

`Cc1cccc(CNc2ccnc(-c3ccc(C(F)(F)F)cc3)n2)c1`: the Potency entry in experiment [1] and in experiment [2] was “inactive” in each case.

For `CC1=C(C(=O)n2ccc3ccccc32)C(c2ccccc2Br)N=C(Nc2nc3ccccc3o2)N1` (stereo not given), the Potency result in experiment [1] and in experiment [2] was “inactive” in each case.

As to `CCNc1cccc(S(=O)(=O)N2CCCN(S(=O)(=O)c3ccc4c(c3)OCCO4)CC2)c1`, the Potency entry in experiment [1] and in experiment [2] was “inactive” in each case.

As for `C[C@H]1CC[C@@]2(OC1)O[C@H]1CC3[C@@H]4CC[C@@H]5C[C@@H](O[C@@H]6O[C@H](CO)[C@@H](O[C@@H]7O[C@H](CO[C@@H]8OC[C@@H](O)[C@H](O)[C@H]8O)[C@@H](O[C@@H]8O[C@H](CO)[C@H](O)[C@H](O)[C@H]8O)[C@H](O)[C@H]7O)[C@H](O)[C@H]6O)CC[C@]5(C)C4CC[C@]3(C)[C@H]1[C@@H]2C` (stereo not given in full), the Potency entry in experiment [1] and in experiment [2] was “inactive” in each case.

As for `Cc1ccccc1S(=O)(=O)N1CCN(S(=O)(=O)c2ccc3c(c2)OCCO3)CC1`, the Potency result in experiment [1] and in experiment [2] was “inactive” each time.

As to `Cc1ccc(-c2ccc(=O)n(CC(=O)N(C)C(C)c3ccco3)n2)cc1` (stereo not given), the Potency entry in experiment [1] and in experiment [2] was “inactive” throughout.

Regarding `CC/C=C/CC1=C(CCCCC(CCC(=O)O)OC(C)=O)CCC1=O` (stereo not given), the Potency result in experiment [1] and in experiment [2] was “inactive” in each case.

As for `O=S(=O)(c1ccc2nc(Cl)c(Cl)nc2c1)N1CCN(S(=O)(=O)c2c(F)cccc2F)CC1`, the Potency entry in experiment [1] and in experiment [2] was “inactive” in each case.

With `COc1ccc(NC(=O)c2cnn3c(C)cc(C)nc23)cc1Cl`, the Potency result in experiment [1] and in experiment [2] was “inactive” in each case.

With `COc1ccc(OC)c(Nc2nn3c(=O)c4ccccc4nc3s2)c1`, the Potency result in experiment [1] and in experiment [2] was “inactive” each time.

Take `Cn1nnnc1Sc1ncnc2scc(-c3ccccc3[N+](=O)[O-])c12`: the Potency entry in experiment [1] and in experiment [2] was “inactive” throughout.

On to `O=C1CCCC2=C1C(c1[nH]ncc1Cl)N=C(Nc1nc3ccccc3s1)N2` (stereo not given), for which the Potency entry in experiment [1] and in experiment [2] was “inactive” in each case.

Turning to `CCOc1ccc(CCNC(=O)C2(c3ccccc3)CC2)cc1OCC`, the Potency result in experiment [1] and in experiment [2] was “inactive” throughout.

On to `NCCCCC(=O)Nc1ccc(Cl)cc1C(=O)c1ccc[nH]1`, for which the Potency result in experiment [1] and in experiment [2] was “inactive” throughout.

For `O=C(Nc1cc(F)cc(F)c1)Nc1nnc(-c2ccncc2)s1`, the Potency result in experiment [1] and in experiment [2] was “inactive” in each case.

Consider `CC(C)CC(=O)c1c(O)cc2c(c1O)C(CC(C)C)C1=C(O2)C(C)(C)C(=O)C(C)(C)C1=O` (stereo not given), for which the Potency result in experiment [1] and in experiment [2] was “inactive” throughout.

Turning to `NC(=O)C1CCN(c2nc(-c3ccc(OCc4ccccc4)cc3)cs2)CC1`, the Potency entry in experiment [1] and in experiment [2] was “inactive” throughout.

On to `Cc1cc(C)n2ncc(C(=O)Nc3cccc(C#N)c3)c2n1`, for which the Potency result in experiment [1] and in experiment [2] was “inactive” in each case.

Consider `Cc1noc(C)c1-c1ccc2ncnc(NCc3ccccc3F)c2c1`, for which the Potency result in experiment [1] and in experiment [2] was “inactive” each time.

As for `COC(=O)c1ccccc1NC(=O)c1ccc(F)cc1F`, the Potency entry in experiment [1] and in experiment [2] was “inactive” each time.

As for `O=C(Nc1ccc2ccccc2c1)Nc1nnc(C2CCCCC2)s1`, the Potency entry in experiment [1] and in experiment [2] was “inactive” each time.

On to `O=C(C[C@H]1CC[C@@H](C(=O)Nc2ccc(S(=O)(=O)Nc3nccs3)cc2)C1)c1ccccc1`, for which the Potency result in experiment [1] and in experiment [2] was “inactive” throughout.

As for `Cc1ccc2nc(NC3=NC4(CCCC4)C4=C(CCCC4=O)N3)oc2c1`, the Potency entry in experiment [1] and in experiment [2] was “inactive” throughout.

For the origin of these results see PubChem BioAssay (NCATS).
